SMILES strings stand for the structures. Screen size: about 1,900 compounds; about 250 (13%) were called active. Roughly 4% stayed inconclusive and do not appear here.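 The calls were made as follows: active = fitted curve reaches 40% rescue activity at or below the top valid dose, in every test run; inconclusive = test runs disagree, some active and some inactive; inactive = every run misses the threshold or moves the wrong way.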 Not all results are given here. Results with a measured potency or affinity are listed apart.

The experiment in a line: rescue of simvastatin-induced ATP loss – cell-based, C2C12 myotubes, ATP luminescence, cherry pick, dose response (AID 624405).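 Also: myotubes are challenged with simvastatin at 10 µM to lower ATP.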 The following applies: 48 h, scaled: DMSO wells 0, geranylgeraniol wells 100; series mostly up to 19.5 µM.
Consider `COc1ccc(OC)c(CNC(=O)C2CCCN(c3nc4ccccc4o3)C2)c1` (stereo not drawn), for which the result was inactive.

With `CCCS(=O)(=O)N1CCCC(C(=O)N2CCN(c3ccccc3)CC2)C1` (stereo not drawn), the molecule was called inactive.

Turning to `CN(C)c1nc(Oc2ccc(C(=O)OCC(=O)Nc3ccccc3)cc2)nc(N(C)C)n1`, the molecule was classed as inactive.

Turning to `COc1ccc(C#Cc2ccc3c(c2)O[C@H](CN(C)C(=O)Nc2cccc(OC)c2)[C@@H](C)CN([C@H](C)CO)S3(=O)=O)cc1`, the molecule was classed as inactive.

Turning to `C[C@H](CO)N1C[C@H](C)[C@H](CN(C)C(=O)Cc2ccccc2)OCCCC[C@H](C)Oc2ccc(NC(=O)Nc3ccc(C(F)(F)F)cc3)cc2C1=O`, the molecule was called inactive.

Take `Cc1csc2nc(CNC(=O)c3cccc(C(F)(F)F)c3)cn12`: the molecule was called inactive.

On to `O=C(NCC(=O)N(Cc1cccs1)C(C(=O)NC1CCCCC1)c1cccnc1)c1ccco1` (stereo not drawn), for which the result was inactive.

`O=C(Nc1ccccc1Cl)N1C[C@H]2[C@@H](c3ccccc31)[C@@H](CO)N2Cc1ccccc1`: the outcome was inactive.

As for `COc1ccc(N2C(=O)CSC23C(=O)Nc2ccccc23)cc1` (stereo not drawn), the molecule was called inactive.

Turning to `C[C@@H]1CCCCO[C@H](CN(C)S(=O)(=O)c2ccc(Cl)cc2)[C@H](C)CN([C@H](C)CO)C(=O)c2cc(NS(C)(=O)=O)ccc2O1`, the molecule was called inactive.

Turning to `C[C@H](CO)N1C[C@H](C)[C@@H](CN(C)Cc2ccc(C(F)(F)F)cc2)Oc2ccc(NC(=O)C3CCCCC3)cc2CC1=O`, the call was inactive.

Take `N#Cc1ccc(C(=O)NCC(c2ccco2)N2CCCCC2)cc1` (stereo not drawn): the call was inactive.

Regarding `CC(C)(C)n1nnnc1C(c1cccnc1)N1CCN(c2ccccc2F)CC1` (stereo not drawn), the molecule was called inactive.

As for `CCOC(=O)c1sc(NCC2CCCO2)nc1C` (stereo not drawn), the result was inactive.

With `Cc1noc(C)c1S(=O)(=O)Nc1cccc2c1O[C@@H](CN(C)S(C)(=O)=O)[C@@H](C)CN([C@H](C)CO)C2=O`, the result was inactive.

Take `C[C@@H]1CN([C@@H](C)CO)C(=O)c2cccc(NC(=O)c3ccc(-c4nccs4)cc3)c2O[C@@H]1CN(C)Cc1ccc(C(F)(F)F)cc1`: the result was inactive.

Regarding `COc1cc(OC)cc(C(=O)NCc2cccnc2)c1`, the outcome was inactive.

For the molecule `CC(C)(C)C(=O)Nc1ccc(C(=O)NCc2cccnc2)cc1`, the result was inactive.

Consider `CCOC(=O)c1nnc(-c2ccc(C)cc2)nc1Sc1ccc(Cl)cc1`, for which the molecule was classed as inactive.

Consider `COc1cnc(N(C)C)nc1Sc1ccc(Cl)cc1`, for which the result was inactive.

`COc1ccc(S(=O)(=O)Nc2ccc3c(c2)C(=O)N([C@@H](C)CO)C[C@@H](C)[C@H](CN(C)S(=O)(=O)c2ccc(F)cc2)OCCCC[C@@H](C)O3)cc1`: the result was inactive.

`COc1ccc(C(=O)c2nc3c(n2O)CCCC3)cc1OC`: the call was inactive.

With `Cc1ccc2nc(-c3cccc(NC(=O)c4ccc5c(c4)OCCO5)c3)oc2c1`, the outcome was inactive.

For the molecule `Cc1ccc(-c2csc(-c3c[nH]c4ccccc34)n2)cc1`, the molecule was classed as inactive.

On to `COc1ccc(-c2noc(CCCC(=O)NCCc3ccccc3)n2)cc1OC`, for which the call was inactive.

With `CC(C)NC(=O)N(C)C[C@@H]1Oc2ccc(NC(=O)Nc3cccc4ccccc34)cc2CC(=O)N([C@@H](C)CO)C[C@@H]1C`, the outcome was inactive.

For `O=C(NCC(=O)N(Cc1ccccc1)C(C(=O)NC1CCCCC1)c1ccco1)c1ccco1` (stereo not drawn), the outcome was inactive.

As to `COc1ccc(CNS(=O)(=O)c2ccc3c(c2)CCN3C(=O)C2CCC2)cc1`, the molecule was called inactive.

Turning to `COc1ccc(CNC(=O)C2CCCN(S(=O)(=O)c3ccc4c(c3)CCCN4C(C)=O)C2)cc1` (stereo not drawn), the call was inactive.

Regarding `C[C@@H]1CCCCO[C@@H](CN(C)S(=O)(=O)c2ccc(Cl)cc2)[C@H](C)CN([C@@H](C)CO)C(=O)c2cc(NS(C)(=O)=O)ccc2O1`, the molecule was called inactive.

In the case of `CC(C)COc1nc2ccccc2c(=O)n1OCC(=O)O`, the result was inactive.

On to `CC(C)C#Cc1ccc2c(c1)O[C@@H](CN(C)C(=O)C1CCC1)[C@@H](C)CN([C@@H](C)CO)S2(=O)=O`, for which the result was inactive.

With `NNC(=O)c1nn(-c2ccc(Cl)cc2)cc1O`, the molecule was called inactive.

On to `COc1ccc(-n2cnc3cc(NCc4cccs4)ccc32)cc1`, for which the call was inactive.

Consider `C[C@H](CO)N1C[C@H](C)[C@@H](CN(C)Cc2ccc(Cl)c(Cl)c2)Oc2ccc(NC(=O)CCC(F)(F)F)cc2CC1=O`, for which the outcome was inactive.

Take `O=S(=O)(NCC1CCN(S(=O)(=O)c2ccccc2)CC1)c1ccccc1`: the molecule was classed as inactive.

Consider `Cc1ccc(S(=O)(=O)n2nc(-c3ccco3)nc2SCc2ccccc2)cc1`, for which the outcome was inactive.

With `CCOC(=O)[C@H]1[C@H]2COc3ccc(Cl)cc3[C@@H]2N2C(=O)c3ccccc3NC(=O)[C@@]12C`, the molecule was called inactive.

On to `O=C(CNS(=O)(=O)c1ccc(Br)s1)N1CCN(c2ncccn2)CC1`, for which the outcome was inactive.

`Cc1nc2ccc(S(=O)(=O)NCC(=O)N3CCCC(C)C3)cc2s1` (stereo not drawn): the call was inactive.

`C[C@H]1CN([C@@H](C)CO)C(=O)Cc2cc(NC(=O)CCC(F)(F)F)ccc2O[C@@H]1CN(C)Cc1ccc(Oc2ccccc2)cc1`: the result was inactive.

For the molecule `COc1ccc(CCNC(=O)c2ccc(N3CCCC3=O)cc2)cc1`, the molecule was classed as inactive.

In the case of `COc1ccc(CNC(=O)CCOc2ccc(C(C)(C)C)cc2)cc1`, the molecule was classed as inactive.

In the case of `Cc1ccc(Cl)cc1NC(=O)COC(=O)CC1CC2CCC1C2` (stereo not drawn), the molecule was classed as inactive.

Take `COc1cccc(S(=O)(=O)N(C)C[C@H]2OCc3ccccc3-c3c(n(C)c4ccccc34)C(=O)N([C@H](C)CO)C[C@H]2C)c1`: the outcome was inactive.

Turning to `COc1ccc(CN(C)C[C@@H]2Oc3ccc(NS(=O)(=O)c4ccccc4)cc3CC(=O)N([C@H](C)CO)C[C@H]2C)cc1`, the result was inactive.

For the molecule `CCOC(=O)N1CCN(c2ccccc2O)CC1`, the molecule was called inactive.

With `CCOC(=O)N1CCN(C2CC(=O)N(c3ccc(Oc4ccccc4)cc3)C2=O)CC1` (stereo not drawn), the outcome was inactive.

`C[C@@H]1CN([C@H](C)CO)C(=O)c2cc(NS(C)(=O)=O)ccc2O[C@@H](C)CCCCO[C@@H]1CN(C)Cc1ccc(Cl)c(Cl)c1`: the molecule was called inactive.

On to `COc1ccc(C(=O)N2C[C@H]3[C@@H](c4ccccc42)[C@@H](CO)N3Cc2ccccc2)cc1`, for which the outcome was inactive.

As to `CCN(CC)c1nc(C#N)cc(-c2ccc(OC)cc2)n1`, the outcome was inactive.

On to `C[C@H](CO)N1C[C@H](C)[C@@H](CN(C)C(=O)Nc2ccccc2)Oc2ncc(C#CC3CCCC3)cc2C1=O`, for which the molecule was classed as inactive.

As for `C[C@H](CO)N1C[C@H](C)[C@@H](CN(C)C(=O)Nc2cccc3ccccc23)OCCCC[C@H](C)Oc2ccc(NC(=O)Nc3ccc4c(c3)OCO4)cc2C1=O`, the outcome was inactive.

For the origin of these results see PubChem BioAssay AID624405 (Broad Institute, 2012).
